Measured values taken from PubChem BioAssay (EPA / NIEHS).
Inconclusive results are not listed. Some compounds were tested as several samples or in several runs, with calls that do not always agree. Calls of active or inactive are those of the source. The calls were made as follows, unless noted: active = hit-call score of the fitted dose curve at least 0.9, where 1 is the maximum; inconclusive = response in the unintended direction; inactive = score below 0.9.

How the values were obtained:
SERPINA7 (gene 6906) = experiment: CCTE_GLTED_hTBG: CCTE's human Thyroxine-binding Globulin (TBG) Inhibition Assay, Great Lakes Toxicology and Ecology Division (GLTED) Lab (AID 2284343);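 also: active chemicals lower fluorescence versus DMSO baseline by displacing probe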
Outline: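 Steps: combine TBG with chemical; incubate 2 hours so that disruptors release ANSA; record fluorescence (380 ex, 475 em). Loss of signal was fitted against DMSO controls.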

[1] = Tanguay_ZF_120hpf_MO24: Oregon State University Tanguay Lab 24 Hour Post-fertilization zebrafish Assay for Mortality (AID 2284389; active = hit-call score of the fitted dose curve at least 0.9, where 1 is the maximum; inactive = score below 0.9)
Outline: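 Embryo death at 24 hpf was recorded as present or absent in Tropical 5D zebrafish, dechorionated at 4 hpf and dosed statically from 6 hpf (28C, 0.64% DMSO); 5 uM trimethyltin chloride served as positive control.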

[2] = Tanguay_ZF_120hpf_DP24: Oregon State University Tanguay Lab 24 Hour Post-fertilization zebrafish Assay for Delayed Development (AID 2284390; active = hit-call score of the fitted dose curve at least 0.9, where 1 is the maximum; inactive = score below 0.9)
Outline: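 Scored at 24 hpf as a binary present/absent call of delayed development by brightfield, with dead embryos not assessed. Embryos (5D wild type, chorion removed with pronase at 4 hpf) dosed statically from 6 hpf at 28 C in 0.64% DMSO.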

[3] = Tanguay_ZF_120hpf_CRAN: Oregon State University Tanguay Lab 120 Hour Post-fertilization zebrafish Assay for Craniofacial Malformation (AID 2284397; active = hit-call score of the fitted dose curve at least 0.9, where 1 is the maximum; inactive = score below 0.9)
Outline: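 Scoring of craniofacial malformation as a binary endpoint was done at 120 hpf by brightfield microscopy and was not done in dead embryos. Exposure was static, starting at 6 hpf, in dechorionated wild-type embryos held singly at 28C with 0.64% DMSO final.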

[4] = Tanguay_ZF_120hpf_AXIS: Oregon State University Tanguay Lab 120 Hour Post-fertilization zebrafish Assay for Axial Malformation (AID 2284398; active = hit-call score of the fitted dose curve at least 0.9, where 1 is the maximum; inactive = score below 0.9)
Outline: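 Scoring was binary (present or absent) for body-axis defects, judged by brightfield imaging at 120 hpf in surviving larvae. Exposure was static at 28C from 6 hpf in chorion-free 5D wild-type embryos, with 0.64% DMSO vehicle.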

[5] = Tanguay_ZF_120hpf_MORT: Oregon State University Tanguay Lab 120 Hour Post-fertilization zebrafish Assay for Mortality (AID 2284399; active = hit-call score of the fitted dose curve at least 0.9, where 1 is the maximum; inactive = score below 0.9)
Outline: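 Mortality, recorded present/absent via brightfield imaging at 24 and 120 hpf, in 5D zebrafish embryos exposed statically from 6 hpf after pronase chorion removal. Exposure at 28C, 0.64% DMSO vehicle, DMSO baseline.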

[6] = Tanguay_ZF_120hpf_EDEM: Oregon State University Tanguay Lab 120 Hour Post-fertilization zebrafish Assay for Edema Malformation (AID 2284400; active = hit-call score of the fitted dose curve at least 0.9, where 1 is the maximum; inactive = score below 0.9)
Outline: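 Edema recorded as a binary endpoint under brightfield at 120 hpf, excluding embryos that died. Exposure was static, sealed, 28C, from 6 hpf in dechorionated wild-type larvae, final DMSO 0.64%, DMSO as baseline.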

[7] = Tanguay_ZF_120hpf_MUSC: Oregon State University Tanguay Lab 120 Hour Post-fertilization zebrafish Assay for Muscle Malformation (AID 2284401; active = hit-call score of the fitted dose curve at least 0.9, where 1 is the maximum; inactive = score below 0.9)
Outline: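 Scored as a binary brightfield endpoint at 120 hpf, fitted versus DMSO. Single dechorionated wild-type (Tropical 5D) zebrafish embryos per well, statically exposed at 28C from 6 hpf onward with final DMSO 0.64%.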

[8] = Tanguay_ZF_120hpf_BRN: Oregon State University Tanguay Lab 120 Hour Post-fertilization zebrafish Assay for Brain Region Malformation (AID 2284402; active = hit-call score of the fitted dose curve at least 0.9, where 1 is the maximum; inactive = score below 0.9)
Outline: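 Binary brightfield scoring of brain malformation at 120 hpf in 5D wild-type larvae, chorion removed with pronase at 4 hpf. Static exposure began at 6 hpf, 28C, sealed plates, DMSO 0.64% (vol/vol) as vehicle baseline.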

[9] = Tanguay_ZF_120hpf_TCHR: Oregon State University Tanguay Lab 120 Hour Post-fertilization zebrafish Assay for Touch Responsive (AID 2284403; active = hit-call score of the fitted dose curve at least 0.9, where 1 is the maximum; inactive = score below 0.9)
Outline: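 Binary touch-response calls are made at 120 hpf in 5D wild-type zebrafish larvae. These larvae were dechorionated with pronase and exposed singly from 6 hpf in sealed, dark plates at 28 °C with 0.64% DMSO final; dead embryos are excluded.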

[10] = CCTE_Mundy_HCI_iCellGluta_NOG_NeuronCount: CCTE's Neurite Outgrowth Assay in iCellGluta cells for Neuron Count, Mundy Lab (AID 2284340);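 also: cells fixed about 48 h after compound addition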
Outline: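 Neuron count read by automated high-content imaging of Hoechst 33342 and betaIII-tubulin/Alexa Fluor-488 labelling in human iPSC glutamatergic neurons. Activity fitted relative to DMSO.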

[11] = CCTE_Mundy_HCI_iCellGluta_NOG_NeuriteCount: CCTE's Neurite Outgrowth Assay in iCellGluta cells for Neurite Count, Mundy Lab (AID 2284342);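 also: chemical exposure about 48 hours starting 2 hours after plating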
[12] = VALA_TUBIPS_Antagonist_CellCount: Viability Assessment in the VALA Sciences human iPS-derived Endothelial Tubule Formation (TUBIPS) Antagonism Assay (AID 2284335)
[13] = VALA_MIGHUV1_ScratchOnly_WoundArea: VALA Sciences human Umbilical Vein Endothelial Cell Migration (MIGHUV) Assay, Area of Scratch Wound Inhibited Recovery (AID 2284336)
Outline: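 Wound area remaining after 24 h recovery imaged by Hoechst nuclear fluorescence in scratched HUVEC cultures, chemicals added within 30 min of scratching across a 6-point series. Gain of signal fitted against 0.1% DMSO; cytochalasin D positive control.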

[14] = VALA_TUBHUV_Agonist_TubuleLength: VALA Sciences human Umbilical Vein Endothelial Tubule Formation (TUBHUV) Agonism Assay (AID 2284337)
Outline: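 Tubule length quantified by CD31 immunofluorescence imaging after fixation. HUVEC-HDF co-cultures (1:3) pre-grown 3 days with 10 ng/ml VEGF, then dosed 3 days in VEGF medium; 0.1 % DMSO vehicle baseline.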

[15] = VALA_TUBIPS_Agonist_CellCount: Viability Assessment in the VALA Sciences human iPS-derived Endothelial Tubule Formation (TUBIPS) Agonism Assay (AID 2284338)
[16] = IUF_NPC1_cytotoxicity_72hr: Cytotoxicity Assessment at 72 hours in the Leibniz Research Institute for Environmental Medicine (IUF) Neural Progenitor Cell Proliferation Assay (NPC1) (AID 2284332);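 also: rising LDH signal means more cytotoxicity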
Outline: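 Readout is fluorescence from LDH-dependent resazurin conversion, sampled from culture medium after compound contact lasting 72 h. Each well holds one 0.25-0.35 mm human progenitor sphere kept at 37C, 5% CO2 with EGF and FGF.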

[17] = CCTE_Deisenroth_H295R-HTRF_384WELL_ESTRADIOL: CCTE's H295R-HTRF Assay Evaluation of Estradiol Concentration, Deisenroth Lab (AID 2284361; active = hit-call score of the fitted dose curve at least 0.9, where 1 is the maximum; inactive = score below 0.9); settings: actives raise or lower the signal
Outline: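 Estradiol secreted into medium by H295R adrenocortical cells, quantified by HTRF after 48 h dosing over a nine-point 0.001 - 100 uM final range; gain or loss versus DMSO. Parallel ATP-luminescence viability readout; n=5 experiments.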

[18] = CCTE_Deisenroth_H295R-HTRF_384WELL_TESTOSTERONE: CCTE's H295R-HTRF Assay Evaluation of Testosterone Concentration, Deisenroth Lab (AID 2284373; active = hit-call score of the fitted dose curve at least 0.9, where 1 is the maximum; inactive = score below 0.9); settings: actives raise or lower the signal
Outline: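 H295R cells were acclimated 24 h, then exposed 48 h to nine concentrations (0.001–100 uM final) in technical triplicate, n=5. Testosterone in conditioned medium was measured by HTRF (em 620/665 nm). Fitting was bidirectional versus DMSO; CellTiter-Glo viability ran on the same plates.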

Nc1ccc(N=Nc2ccccc2)cc1
AC50 (SERPINA7 (gene 6906)): 20.9 µM (active)

CCNS(=O)(=O)C(F)(F)C(F)(F)C(F)(F)C(F)(F)C(F)(F)C(F)(F)C(F)(F)C(F)(F)F
outcome [1]: inactive | outcome [2]: inactive | AC50 [3]: 75.6 µM (active) | AC50 [4]: 70.1 µM (active) | outcome [5]: inactive | AC50 [6]: 62.9 µM (active) | outcome [7]: inactive | outcome [8]: inactive | outcome [9]: inactive

CS(=O)(=O)NC(=O)c1cc(Oc2ccc(C(F)(F)F)cc2Cl)ccc1[N+](=O)[O-]
AC50 (SERPINA7 (gene 6906)): 16.1 µM (active)

CC(C)COC(=O)c1ccccc1C(=O)OCC(C)C
outcome [10]: inactive | outcome [11]: inactive | AC50 (SERPINA7 (gene 6906)): 16.1 µM (active)

CO[C@@H]1[C@H](OC(=O)NC(=O)CCl)CC[C@]2(CO2)[C@H]1[C@@]1(C)O[C@@H]1CC=C(C)C
outcome [12]: inactive | outcome [13]: inactive | outcome [14]: inactive | AC50 [15]: 0.168 µM (active) | outcome [15]: inactive

CC(C)(C)C(O)(CCc1ccc(Cl)cc1)Cn1cncn1 (configuration not stated)
outcome [16]: inactive | AC50 (SERPINA7 (gene 6906)): 26.9 µM (active) | outcome [17]: inactive | AC50 [18]: 2 µM (active)

CCC[CH2][Sn]([Cl])([CH2]CCC)[CH2]CCC
AC50 [16]: 0.637 µM (active) | AC50 [10]: 0.257 µM (active) | AC50 [11]: 0.183 µM (active)

c1ccc(NNc2ccccc2)cc1
AC50 (SERPINA7 (gene 6906)): 39.1 µM (active)
